# Assay results taken from PubChem BioAssay AID1663 (Broad Institute, 2009).
# Among all 300,000 compounds or so, about 660 (0.22%) were called active.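 The calls were made as follows: active = mean replicate score, as percent of positive control, at or above 50; inconclusive = mean below 50 but at least one replicate at or above 50; inactive = mean and every replicate below 50.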 The entries come from a sample that favours actives as a whole.
# Test: inhibitors of platelet dense granule secretion, primary screen, cell-based, MLPCN, human platelets (AID 1663)
# Conditions: human platelet-rich plasma, SFLLRN dense granule ATP release, luminescence; hits give high values;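 compounds screened at 7.5 µM in platelet-rich plasma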
row,Structure (SMILES),inhibition
1,COc1ccc(Cc2nnc(NC(=O)c3ccc(OC)cc3OC)s2)cc1,-12.4% (inactive)
2,COc1ccc(/C=N/NC(=O)c2ccccc2)cc1OS(=O)(=O)c1ccccc1,2.24% (inactive)
3,COc1cc2ccccc2cc1C(=O)Nc1nc(C)c(C(C)=O)s1,-6.84% (inactive)
4,CCN(CC(=O)Nc1ccc(C)c(S(=O)(=O)N(C)C)c1)Cc1ccccc1,2.21% (inactive)
5,Cc1nn(CC(=O)NCC2CCCO2)c(=O)c2cc3ccccc3n12 (stereo not drawn),-4.75% (inactive)
6,CC(=O)CCS(=O)(=O)c1ccc(C)c(C)c1,3.49% (inactive)
7,C/C=C/C(=O)OCC(=O)Nc1ccc(F)cc1Cl,1.87% (inactive)
8,CCOC(=O)C1C(c2ccc(OC)c(OC)c2)c2c([nH][nH]c2=O)CC1(C)O (stereo not drawn),57.3% (active)
9,C=CCn1c(C)cc(C2=NNC(=NCC)SC2)c1C,50.4% (active)
10,Cc1ccc2c(C)c(C(=O)N(C)CCC3CCCCO3)oc2c1C (stereo not drawn),4.71% (inactive)
11,Cc1ccc(Oc2nc(-c3ccccn3)nc3ccccc23)cc1,7.76% (inactive)
12,O=C(Nc1ccc(-n2cccn2)cc1)C1CCN(Cc2ccsc2)CC1,0.088% (inactive)
13,O=C(Nc1ccn(Cc2ccccc2)n1)c1cccc(F)c1,7.39% (inactive)
14,C/C(=N\N=C(N)N)c1ccc(Cl)cc1,-7.88% (inactive)
15,CN(C)S(=O)(=O)c1cccc(C(=O)OCC(=O)N2CCCC2=O)c1,-9.7% (inactive)
16,Cc1nc2ccc(C(=O)N/N=C/c3ccc(O)cc3)cc2[nH]1,-1.64% (inactive)
17,COc1cc2c(cc1OC)/C(=C/C(=O)c1ccc(NC(C)=O)cc1)NCC2,55.3% (active)
18,NS(=O)(=O)c1ccc2nc(NC(=O)C3=COCCO3)sc2c1,-2.24% (inactive)
19,O=C(Nc1ccn(Cc2ccc(F)cc2)n1)c1ccncc1,50.5% (active)
20,CN=C1S/C(=C\c2c(OC)cc(OC)cc2OC)C(=O)N1C,10.3% (inactive)
21,COc1ccc(C(=O)Nc2ccccc2C(=O)N/N=C/c2ccccc2OC)cc1,73.7% (active)
22,Cc1ccc(-n2ncc3c2CCCC3NC(=O)c2cnccn2)cc1C (stereo not drawn),-0.139% (inactive)
23,COc1ccccc1NC(=O)Nc1nnc(Cc2ccc(F)cc2)s1,1.62% (inactive)
24,COc1ccccc1OCc1ccc(C(=O)N2CCN(C)CC2)o1,-1.97% (inactive)
25,CNC(=S)N1CCC(NC(=O)C(Cc2ccc(F)cc2)NC(C)=O)CC1 (stereo not drawn),0.885% (inactive)
26,COc1ccc(/C=N/NC(=O)c2ccc3c(c2)OCCO3)c(OC)c1,-1.2% (inactive)
27,N#Cc1c(N)nc2c3c(sc(=N)c2c1N)NC(=O)CC3c1ccccc1Cl (stereo not drawn),-3.78% (inactive)
28,CC(C)(C)NC(=O)NC(=O)COC(=O)C1c2ccccc2Oc2ccccc21,-3.75% (inactive)
